The source of these data is PubChem BioAssay (NCATS).

In assay [1] the target is Phosphoglycerate kinase, glycosomal (Trypanosoma brucei brucei) (UniProt P07378). The assay can be described thus: qHTS Validation Assay to Find Inhibitors of Phosphoglycerate Kinase (AID 504547). The conditions noted are these: enzymatic PGK inhibition, coupled luminescence read-out; series mostly up to 57.5 µM. The method, boiled down: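 Compounds are pinned into the substrate/PGK mixture, and GAPDH (100nM final) is added to start the reaction by producing 1,3-BPG. After 60 minutes at room temperature, Kinase-Glo Plus is added and luminescence is measured 10 minutes later.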
Phosphoglycerate kinase, glycosomal (Trypanosoma brucei brucei), sequence (P07378 whole entry, looked up): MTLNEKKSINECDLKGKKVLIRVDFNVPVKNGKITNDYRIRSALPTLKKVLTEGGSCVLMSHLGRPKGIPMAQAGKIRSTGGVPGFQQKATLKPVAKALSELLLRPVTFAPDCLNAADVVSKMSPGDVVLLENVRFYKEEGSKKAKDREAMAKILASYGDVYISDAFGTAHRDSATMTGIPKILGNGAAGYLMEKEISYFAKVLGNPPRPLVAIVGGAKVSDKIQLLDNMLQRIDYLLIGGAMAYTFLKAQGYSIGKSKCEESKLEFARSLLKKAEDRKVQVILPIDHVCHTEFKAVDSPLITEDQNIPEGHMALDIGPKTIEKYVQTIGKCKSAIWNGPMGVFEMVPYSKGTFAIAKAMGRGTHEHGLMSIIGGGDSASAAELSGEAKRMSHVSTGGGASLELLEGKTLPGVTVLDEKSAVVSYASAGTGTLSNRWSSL

Assay [2] deals with phosphoglycerate mutase (Leishmania major) (UniProt Q4Q090). The assay is described as follows: qHTS Validation Assay to Find Inhibitors of Phosphoglycerate Mutase (AID 504548). The conditions noted are these: biochemical enzyme activity; series mostly up to 57.5 µM. An outline of the steps:
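Lm PGAM 1.25nM final; 100 mM TEA pH 7.6, 5 mM MgCl2, 0.01% Tween-20; 45 min RT; Kinase-GloPlus, 10 min; end-point luminescence. Enzyme-free wells as negative controls.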
Background: Quantitative high-throughput screening tests each substance at several concentrations.

Assay [3] concerns the target Ubiquitin carboxyl-terminal hydrolase 1 (Homo sapiens) (UniProt O94782). The assay is described as follows: Inhibitors of USP1/UAF1: Pilot qHTS (AID 504865). Note: nearly all actives have a fitted effect of over 35% in size. Note: potency is the fitted concentration of half-maximal effect. The conditions noted are these: purified USP1/UAF1, Ub-rhodamine cleavage fluorescence; series mostly up to 114 µM. An outline of the steps: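 In 50mM HEPES pH 7.8 containing 0.5mM EDTA, 1mM TCEP, 0.1 mg/ml BSA and 0.01% Tween-20, 1nM USP1/UAF1 is exposed to compound for 15 min, then Ub-Rho (150nM final) is added and fluorescence is read over time.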

A short description of assay [4]: qHTS for Inhibitors of ATXN expression: Validation of Cytotoxic Assay (AID 588349). The conditions noted are these: cytotoxicity counter-screen for ATXN expression inhibitors, cell viability; series mostly up to 57.1 µM. An outline of the steps: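 Cytotoxicity counter-screen: HEK293 cells exposed to compound titrations, 72 hr, 37 degrees C. Read-out is intracellular ATP (CellTiter Glo luminescence) as a viability measure.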

Assay [5] in a line: qHTS for Inhibitors of ATXN expression: Validation (AID 588378). Note: nearly all actives have a fitted effect of over 75% in size. Note: potency is the fitted concentration of half-maximal effect. The conditions noted are these: cell-based ATXN2 expression reporter assay, luminescence; series mostly up to 57.1 µM. The method, boiled down:
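Compounds were pinned onto attached HEK293 cells carrying an ATXN2-firefly luciferase construct and incubated 24 hrs at 37 degrees C. Each well then received a fluorescent viability reagent followed by luciferase substrate for end-point luminescence.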

Assay [6] deals with Estrogen receptor (Homo sapiens) (UniProt P03372). The assay is described as follows: qHTS assay for small molecule antagonists of estrogen receptor alpha signaling (AID 588513; active = well fitted curve in the direction sought with a large enough effect in the signal ratio, with a control signal flat, not every such curve was filed as active; the % refers to the signal ratio). The conditions noted are these: ER-alpha-UAS-bla HEK293, beta-lactamase ratio, antagonist mode; series mostly up to 76.9 µM. The method, boiled down: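 Fluorescence from CCF4 substrate after 2 h at room temperature gave reporter activity; cells had been exposed to compound and 0.5nM 17-beta-estradiol for 18 h at 37 C. Hill-equation fitting yielded IC50 and maximal response.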
Estrogen receptor (Homo sapiens), sequence (P03372 whole entry, looked up): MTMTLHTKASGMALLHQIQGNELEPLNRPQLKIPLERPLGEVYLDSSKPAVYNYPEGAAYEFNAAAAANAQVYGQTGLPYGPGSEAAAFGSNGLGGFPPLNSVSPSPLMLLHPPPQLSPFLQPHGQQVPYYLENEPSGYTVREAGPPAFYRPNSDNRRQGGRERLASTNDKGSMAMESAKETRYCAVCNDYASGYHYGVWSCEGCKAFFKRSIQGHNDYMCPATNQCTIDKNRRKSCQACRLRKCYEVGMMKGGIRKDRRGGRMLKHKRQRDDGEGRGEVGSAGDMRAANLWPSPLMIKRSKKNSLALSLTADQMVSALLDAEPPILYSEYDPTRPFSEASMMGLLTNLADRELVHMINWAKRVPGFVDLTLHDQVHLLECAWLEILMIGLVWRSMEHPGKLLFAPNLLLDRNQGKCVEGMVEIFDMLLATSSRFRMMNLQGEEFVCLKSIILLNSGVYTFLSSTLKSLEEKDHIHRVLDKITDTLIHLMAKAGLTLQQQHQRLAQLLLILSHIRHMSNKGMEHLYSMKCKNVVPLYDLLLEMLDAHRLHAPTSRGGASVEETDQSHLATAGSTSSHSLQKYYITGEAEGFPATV

Assay [7] has the same target. The assay is described as follows: qHTS assay for small molecule agonists of estrogen receptor alpha signaling (AID 588514; calls by dose curve; note: nearly all actives have a fitted effect of over 70% in size). The conditions noted are these: ER-alpha-UAS-bla HEK293, beta-lactamase ratio, 18 h, percent of full estradiol response, vehicle zero; series mostly up to 76.8 µM. An outline of the steps:
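Read-out: CCF4 fluorescence from a beta-lactamase reporter in ER-alpha-UAS-bla HEK 293 cells after 18 hrs of compound exposure at 37 C. Normalized to 20 nM 17-beta-estradiol (100%) and DMSO (0%).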

Records with an inconclusive call do not appear. The source made the active and inactive calls. Unless noted, calls come from the whole dose curve; as a rule, active = well fitted curve in the direction sought with a large enough effect; inconclusive = small, poorly fitted or top-dose-only effect, or another doubt; inactive = no such curve, though single readings can be large; an effect the other way counts as inactive or inconclusive.

Ubiquitin carboxyl-terminal hydrolase 1 (Homo sapiens), sequence (O94782 whole entry, looked up): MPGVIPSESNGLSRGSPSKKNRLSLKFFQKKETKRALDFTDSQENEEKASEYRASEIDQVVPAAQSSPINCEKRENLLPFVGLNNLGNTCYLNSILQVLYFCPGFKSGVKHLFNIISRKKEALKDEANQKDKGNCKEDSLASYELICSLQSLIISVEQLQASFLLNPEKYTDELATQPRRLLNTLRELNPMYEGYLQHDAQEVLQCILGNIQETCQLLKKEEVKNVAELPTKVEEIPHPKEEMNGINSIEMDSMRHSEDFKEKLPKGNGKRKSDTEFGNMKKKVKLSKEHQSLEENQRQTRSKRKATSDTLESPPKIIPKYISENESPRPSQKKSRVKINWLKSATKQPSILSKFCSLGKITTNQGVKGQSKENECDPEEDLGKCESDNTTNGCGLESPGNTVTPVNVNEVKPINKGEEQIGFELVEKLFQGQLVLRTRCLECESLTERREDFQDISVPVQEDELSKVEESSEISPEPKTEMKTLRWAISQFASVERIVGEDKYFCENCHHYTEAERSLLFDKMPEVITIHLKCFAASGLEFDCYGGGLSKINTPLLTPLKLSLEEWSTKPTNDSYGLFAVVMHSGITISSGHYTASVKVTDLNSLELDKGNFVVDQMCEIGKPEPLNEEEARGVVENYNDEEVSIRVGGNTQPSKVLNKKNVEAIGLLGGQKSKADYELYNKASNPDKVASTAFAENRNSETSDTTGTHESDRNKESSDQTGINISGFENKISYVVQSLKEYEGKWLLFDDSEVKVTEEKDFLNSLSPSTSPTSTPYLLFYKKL
phosphoglycerate mutase (Leishmania major), sequence (Q4Q090 1-553): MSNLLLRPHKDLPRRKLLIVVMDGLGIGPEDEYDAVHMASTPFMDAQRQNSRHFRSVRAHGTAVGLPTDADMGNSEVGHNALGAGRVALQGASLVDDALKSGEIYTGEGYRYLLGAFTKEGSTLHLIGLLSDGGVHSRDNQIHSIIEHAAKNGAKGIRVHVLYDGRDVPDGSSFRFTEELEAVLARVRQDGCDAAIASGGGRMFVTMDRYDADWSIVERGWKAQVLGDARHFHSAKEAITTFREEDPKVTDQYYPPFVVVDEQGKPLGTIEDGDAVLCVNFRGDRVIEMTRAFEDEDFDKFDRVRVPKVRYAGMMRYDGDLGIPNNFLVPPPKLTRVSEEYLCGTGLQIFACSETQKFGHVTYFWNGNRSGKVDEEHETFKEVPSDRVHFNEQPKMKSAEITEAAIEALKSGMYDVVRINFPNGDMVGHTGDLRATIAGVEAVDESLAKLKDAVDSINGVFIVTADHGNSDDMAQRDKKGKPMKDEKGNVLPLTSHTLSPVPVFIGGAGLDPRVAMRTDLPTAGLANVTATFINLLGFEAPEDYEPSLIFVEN

`CCCn1c(=O)[nH]c(=O)c2[nH]cnc21`: the outcome in assay [1], in assay [2] and in assay [4] was inactive. The Potency entry in assay [3] and in assay [5] was “inactive” in each case.

With `Oc1ccc(O)cc1`, the outcome in assay [1] and in assay [2] was inactive. Moreover, the Potency entry in assay [3] is “inactive”.

In the case of `C[C@]12CC[C@@H]3c4ccc(O)cc4CC[C@H]3[C@@H]1CC[C@@H]2O`, the result in assay [1] and in assay [2] was inactive. Moreover, the Potency entry in assay [3] and in assay [5] was “inactive” each time.

`N[C@H](CO)C(=O)O`: the outcome in assay [1], in assay [2] and in assay [4] was inactive. Besides, the Potency result in assay [3] and in assay [5] was “inactive” throughout.

Take `O=C(O)c1cc2cc(Cc3cccnc3)ccc2o1`: the outcome in assay [1], in assay [2] and in assay [4] was inactive. Also, the Potency entry in assay [3] and in assay [5] was “inactive” throughout.

Regarding `CC[C@H](C)C(=O)O[C@H]1CCC=C2C=C[C@H](C)[C@H](CC[C@@H]3C[C@@H](O)CC(=O)O3)[C@H]21`, the result in assay [1], in assay [2] and in assay [4] was inactive. Further, the Potency result in assay [3] and in assay [5] was “inactive” in each case.

As for `NCCc1ccn[nH]1`, the Potency entry in assay [3] is “inactive”.

With `CCCCCCCCCCCCCCCC[N+](C)(C)CCN(Cc1ccc(OC)cc1)c1ncccn1`, in assay [3], the Potency was 31.6 µM (active).

With `Cc1c(F)c(N2CCNC(C)C2)cc2c1c(=O)c(C(=O)O)cn2C1CC1` (configuration not stated), the Potency entry in assay [3] is “inactive”.

`CC(=O)O[C@H]1C[C@@H]2CC[C@@H]3[C@H](CC[C@@]4(C)[C@H]3C[C@H]([N+]3(C)CCCCC3)[C@@H]4OC(C)=O)[C@@]2(C)C[C@@H]1[N+]1(C)CCCCC1`: the outcome in assay [1], in assay [2] and in assay [4] was inactive. For the same compound, the Potency entry in assay [5] was “inactive”.

For `CN(C(=O)CN(CCO)CC(=O)N(C)C(C)(C)Cc1ccccc1)C(C)(C)Cc1ccccc1`, the Potency entry in assay [3] was “inactive”.

For the compound `COC(=O)[C@H]1[C@H]2C[C@H]3c4[nH]c5ccccc5c4CCN3C[C@H]2CC[C@@H]1O`, the outcome in assay [1], in assay [2] and in assay [4] was inactive. Besides, the Potency entry in assay [3] and in assay [5] was “inactive” each time.

For `O=C1CCC(c2ccc(-n3ccnc3)cc2)=NN1`, the result in assay [1], in assay [2] and in assay [4] was inactive. The Potency result in assay [3] and in assay [5] was “inactive” in each case.

As to `CCCC1O[C@@H]2C[C@H]3[C@@H]4CCC5=CC(=O)C=C[C@]5(C)[C@H]4[C@@H](O)C[C@]3(C)[C@]2(C(=O)CO)O1` (some centres not stated), the outcome in assay [1], in assay [2] and in assay [4] was inactive. The Potency result in assay [3] and in assay [5] was “inactive” in each case.

With `CC(=O)N(O)CCCCCNC(=O)CCC(=O)N(O)CCCCCNC(=O)CCC(=O)N(O)CCCCCN`, in assay [3], the Potency entry is “inactive”.

Turning to `CC(C)(C(=O)c1cccnc1)c1cccnc1`, the Potency result in assay [3] is “inactive”.

`COc1cc(NS(C)(=O)=O)ccc1Nc1c2ccccc2nc2ccccc12`: the result in assay [1] and in assay [2] was inactive. Also, in assay [5], the Potency was 0.355 µM (active).

As to `O=C(CCN1CCC(c2ccccc2)C1)c1ccc2c(c1)OCCO2` (configuration not stated), the Potency entry in assay [3] is “inactive”.

`CNCCC=C1c2ccccc2CCc2ccccc21`: the outcome in assay [1] and in assay [2] was inactive. Also, in assay [3], the Potency result is “inactive”. The Potency in assay [5] is 15.8 µM (active).

Take `CC1(C)CCC(NC(=O)[C@@H](N)CCC(=O)O)CC1`: the result in assay [1], in assay [2] and in assay [4] was inactive. Besides, the Potency result in assay [3] and in assay [5] was “inactive” in each case.

For `CCC(NC(C)C)C(O)c1ccc(O)c(O)c1` (configuration not stated), the outcome in assay [1] and in assay [4] was inactive. Besides, the Potency entry in assay [3] is “inactive”.

In the case of `C[C@@H]1C(=O)NC2=Nc3cccc(Cl)c3CN21`, the outcome in assay [1], in assay [2] and in assay [4] was inactive. In addition, the Potency result in assay [3] and in assay [5] was “inactive” each time.

`COc1cc2c(cc1O)CC[C@@H]1[C@@H]2CC[C@]2(C)[C@@H](O)CC[C@@H]12`: the outcome in assay [1] and in assay [2] was inactive. Moreover, the Potency result in assay [3] and in assay [5] was “inactive” each time.

Consider `N[C@@H](Cc1cnc[nH]1)C(=O)O`, for which the result in assay [1], in assay [2] and in assay [4] was inactive. In addition, the Potency entry in assay [3] and in assay [5] was “inactive” in each case.

Take `CC(C)C[C@H]1C(=O)N2CCC[C@H]2[C@]2(O)O[C@](NC(=O)[C@@H]3C=C4c5cccc6[nH]c(Br)c(c56)C[C@H]4N(C)C3)(C(C)C)C(=O)N12`: the outcome in assay [1] and in assay [2] was inactive.

Take `CNCCC(Oc1ccccc1C)c1ccccc1` (configuration not stated): the result in assay [1], in assay [2] and in assay [4] was inactive. Moreover, the Potency result in assay [3] was “inactive”.

For `Nc1cc(Cl)c(NC2=NCCN2)c(Cl)c1`, the result in assay [1], in assay [2] and in assay [4] was inactive. Further, the Potency result in assay [3] and in assay [5] was “inactive” in each case.

Take `CC(CCc1ccccc1)NCC(O)c1ccc(O)c(C(N)=O)c1` (configuration not stated): the result in assay [1] and in assay [2] was inactive. The Potency entry in assay [3] is “inactive”.

For `CC(C)COC(=O)OCN1C(=O)CN(CCN2CC(=O)N(COC(=O)OCC(C)C)C(=O)C2)CC1=O`, the result in assay [1], in assay [2] and in assay [4] was inactive. Moreover, the Potency result in assay [3] and in assay [5] was “inactive” each time.

As for `CN1C2CCC1CC(OC(=O)c1c[nH]c3ccccc13)C2` (configuration not stated), the result in assay [1] and in assay [2] was inactive. Besides, the Potency result in assay [3] was “inactive”.

Take `C1CCc2nnnn2CC1`: the outcome in assay [1], in assay [2] and in assay [4] was inactive. The Potency entry in assay [3] and in assay [5] was “inactive” each time.

`C[N+]1(CCCCC[N+]2(C)CCCC2)CCCC1`: the result in assay [1], in assay [2] and in assay [4] was inactive. The Potency entry in assay [3] and in assay [5] was “inactive” in each case.

As for `CC(=O)O[C@]1(C(C)=O)CC[C@H]2[C@@H]3C[C@H](C)C4=CC(=O)CC[C@]4(C)[C@H]3CC[C@@]21C`, the Potency result in assay [6] is “inactive”. Moreover, in assay [7], the result was inactive.

Regarding `CC(O)C(=O)O` (configuration not stated), the Potency entry in assay [3] and in assay [6] was “inactive” in each case. Further, the outcome in assay [7] was inactive.

Take `O=c1ccc2ccccc2o1`: the Potency result in assay [3] and in assay [6] was “inactive” throughout. Moreover, in assay [7], the outcome was inactive.
